# JMJD2A Tudor inh – blocks the human JMJD2A Tudor domain | O75164 | 390,000 tested, 4.4% active | Potency, µM (series often up to 114 µM), for inactives: at the top dose activity change, negative = inhibition, most hits filed as inhibitors | AlphaScreen JMJD2A-Tudor / H3K4me3 peptide binding; further: on the % scale 0 is the no-effect control and ±100 the full control effect; nearly all actives have a fitted effect of over 50% in size
# G9a block – G9a (human) methyltransferase inhibition; 350,000 tested, 8.8% active; Potency, µM (titrated, usually from 102 µM), inactives show at the highest dose activity, negative = inhibition, actives largely listed as inhibitors; AID 504332; G9a H3K9 monomethylation, AlphaScreen, 2 h; Q96KQ7; further: on the % scale 0 is the no-effect control and ±100 the full control effect; nearly all actives have a fitted effect of over 75% in size
#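 G9a (20 nM) preincubated 15 min RT with compounds, then 500 nM biotinylated H3K9 peptide and 20 uM SAM added; 2 h RT reaction. Monomethyl-H3K9 product detected by AlphaScreen with anti-H3K9me1 antibody, streptavidin donor and anti-rabbit IgG acceptor beads.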
# BAZ2B inh – inhibitors of human BAZ2B bromodomain; 360,000 tested, 4.4% active; AID 504333; Potency, µM (titrated, usually from 114 µM), inactives show at the top dose activity change, negative = inhibition, actives largely listed as inhibitors; AlphaScreen BAZ2B-H3K14Ac peptide displacement; further: on the % scale 0 is the no-effect control and ±100 the full control effect; nearly all actives have a fitted effect of over 60% in size
#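 Multi-concentration screen (max 110 uM) measuring displacement of acetylated histone H3 peptide from BAZ2B by AlphaScreen, using 50 nM protein, 50 nM peptide and 10 ug/mL streptavidin donor plus Ni-chelate acceptor beads.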
# PLK1 PBD block – PLK1 (human) polo-box domain binding inhibition | Potency, µM, without a hit: max response, negative = inhibition, usual class: inhibitors | P53350 | Plk1 PBD binding of FITC phosphopeptide, fluorescence polarization | 360,000 tested, 2.8% active; further: series mostly up to about 57 µM; on the % scale 0 is the no-effect control and ±100 the full control effect; nearly all actives have a fitted effect of over 65% in size
# ALOX12 inh – blocks human arachidonate 12S-lipoxygenase | AID 1671190 | purified 12hLO, xylenol orange hydroperoxide absorbance | 580,000 tested, 1.1% active | P18054 | Potency, µM (highest dose often 108 µM), without a hit: at the top dose activity change, negative = inhibition, most hits filed as inhibitors; further: on the % scale 0 is the no-effect control and ±100 the full control effect
# Target sequence (P18054 whole entry, looked up): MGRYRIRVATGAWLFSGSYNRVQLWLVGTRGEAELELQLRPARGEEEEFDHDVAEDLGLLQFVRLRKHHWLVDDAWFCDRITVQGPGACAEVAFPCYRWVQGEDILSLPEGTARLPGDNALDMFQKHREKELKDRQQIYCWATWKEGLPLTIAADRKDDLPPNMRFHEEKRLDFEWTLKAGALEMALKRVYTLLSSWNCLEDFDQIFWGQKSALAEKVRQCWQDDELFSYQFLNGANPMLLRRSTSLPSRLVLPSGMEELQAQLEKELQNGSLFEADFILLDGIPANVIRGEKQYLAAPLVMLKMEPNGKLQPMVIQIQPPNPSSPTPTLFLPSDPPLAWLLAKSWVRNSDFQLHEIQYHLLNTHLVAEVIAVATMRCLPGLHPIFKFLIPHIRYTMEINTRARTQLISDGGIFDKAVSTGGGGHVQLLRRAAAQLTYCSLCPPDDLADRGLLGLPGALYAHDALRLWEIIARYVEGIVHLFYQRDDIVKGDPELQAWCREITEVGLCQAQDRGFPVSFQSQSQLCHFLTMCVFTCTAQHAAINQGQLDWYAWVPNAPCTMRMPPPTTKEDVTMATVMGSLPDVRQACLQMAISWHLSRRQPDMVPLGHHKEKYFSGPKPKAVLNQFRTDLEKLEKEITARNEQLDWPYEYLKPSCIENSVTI
#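 Hydroperoxide product was detected by ferrous iron/xylenol orange as the 573 to 405 nm absorbance ratio. Arachidonic acid at 40 uM (final) was turned over for 30 min at room temperature by 150 nM human 12hLO, pH 7.0 Hepes buffer, after 15 min compound preincubation.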
# HP1b binding inh – inhibitors of HP1-beta chromodomain binding to methylated histone tails | P83916 | AlphaScreen HP1-beta / biotin-H3K9me3 peptide binding | Potency, µM (series often up to 114 µM), for the others: at the top dose activity change, negative = inhibition, actives largely listed as inhibitors | 390,000 tested, 0.56% active; further: nearly all actives have a fitted effect of over 70% in size
#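 HP1-beta protein (50 nM final) preincubated 30 min at room temperature with biotinylated H3(1-18)K9me3 peptide (50 nM) in PBS pH 7.4, 0.01% Tween-20, then compound added for 30 min. AlphaScreen streptavidin donor/nickel chelate acceptor beads (10 ug/mL final), 30 min dark, luminescence read.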
# An asterisk follows results filed as active; i = inactive; ? = inconclusive; nt = no result shown; [ ] = dose if it differs, or a comment. In the library only some 9% were active in any assay of this set; here they are far more common. The call rests on the fitted dose curve; in most records, active means well fitted curve in the direction sought with a large enough effect; inconclusive means small, poorly fitted or top-dose-only effect, or another doubt; inactive means no such curve, though single readings can be large; an effect the other way counts as inactive or inconclusive. Potency means the concentration at half of the fitted maximal effect.
SMILES,JMJD2A Tudor inh,G9a block,BAZ2B inh,PLK1 PBD block,ALOX12 inh,HP1b binding inh
CCN(CC)CCN(CC)Cc1ccccc1Br,-2%,50µM*,-12%,-4%,?,35%
CCOC(=O)CSc1ccc(C(=O)NCCN2CCOCC2)cc1[N+](=O)[O-],-7%,-6%[2.33 µM],-1%,0%,-8%,19%
CN(C)c1ncnc2ccc(-c3ccccc3C#N)cc12,nt,nt,nt,nt,-8%,nt
Cc1ccc(S(=O)(=O)NCc2nc(-c3ccccc3)oc2C)cc1,nt,nt,nt,nt,-3%,nt
CC(C)(C)S(=O)(=O)/C(C#N)=N/Nc1ccc(S(N)(=O)=O)cc1,89µM*,-24%,-23%,0%,-1%,27%
CC(C)(C)c1[nH]ncc1[N+](=O)[O-],-2%,-4%,25%,-1%,-5%,19%
COCCCN1C(=O)C(=O)/C(=C(/O)c2ccccc2)C1c1ccc2c(c1)OCO2 (stereo unspecified),?,56µM*,-35%,-5%,-29%,20%
Cc1cccc(NC(=O)C2CCCN(S(=O)(=O)c3cccc4nsnc34)C2)n1 (stereo unspecified),-18%,0%,-2%,2%,-19%,8%
CCN(CC)c1ccc(NC(=O)CCCCCN2C(=O)c3ccccc3C2=O)cc1,25µM*,2.5µM*,45µM*,-6%,0%,?
CCCS(=O)(=O)c1c(S(=O)(=O)CCC)c2c(C)cccn2c1C(=O)OC,?,32µM*,7%[57.1 µM],?,-19%,-16%
CCC(=O)Nc1ccc2c(c1)ncn2C,-11%,-41%,-32%,-2%,-5%,25%
CC(C)(C(=O)c1ccccc1)/[N+]([O-])=C/c1ccccc1,-17%,nt,nt,3%,?,23%
Cc1cc2cc(CNC(=O)c3cccs3)ccc2n1C,?,50µM*,50µM*,27µM*,?,-15%
COc1ccc(C(=O)N/N=C/c2ccc(OC(=O)c3cccc4ccccc34)c([N+](=O)[O-])c2)cc1,?,17%[59 µM],?,-18%,-11%,0%
CCOC(=O)Cn1c(C(F)(F)F)nc2nc(Cl)c(Cl)nc21,-8%,nt,nt,4%,-8%,31%
O=C(Oc1ccc(C(=S)N2CCOCC2)cc1)c1ccccc1F,-10%,25µM*,-26%,21µM*,5%,-2%
O=C(NC1CCCCCC1)C(=S)N1CCCC1,-14%,nt,6%,-7%,2%,31%
CCCCC(=O)NNC(=S)NC(=O)c1ccc(C)cc1,-13%,11µM*,6%,-16%,?,14%
CC1(C)CC(=O)C2=C(C1)c1c(ccc3ccccc13)NC2c1cc([N+](=O)[O-])cc([N+](=O)[O-])c1O (stereo unspecified),56µM*,?,50µM*,3.4µM*,40µM*,?
CCCCNC(=O)c1cc2c(=O)n(CC)c3ccccc3c2s1,-2%,-9%,-11%,1%,2%,21%
COc1ccc(N2CCN(C(=O)c3cn(C)c(=O)c4c3c3ccccc3n4C)CC2)cc1,?,32µM*,45µM*,-7%,?,-11%
CCOC(=O)c1c(C)[nH]c(C2=NNC(=Nc3ccc(OCC)cc3)SC2)c1C,56µM*,?,50µM*,-11%,?,?
Cc1ccc2c(c1)NC(=O)C(CC(=O)N(C)Cc1ccccc1)O2 (stereo unspecified),-9%,50µM*,-2%,?,?,42%
CCN(CCCNC(=O)c1c(C)cc(=O)oc1C)c1ccccc1,-32%,?,-13%,1%,7%,3%
Cc1ccc(C)c(N(C(=O)c2snc(C(N)=O)c2N)C(C(=O)NCC2CCCO2)c2cccs2)c1 (stereo unspecified),11µM*,12%,-13%,30µM*,28%,19%
SMILES,JMJD2A Tudor inh,G9a block,BAZ2B inh,PLK1 PBD block,ALOX12 inh,HP1b binding inh
CC(C)C(=O)Nc1nnc(SCC(=O)NC2CC2)s1,-5%,2%,24%,-1%,0%,15%
CN1CCN(c2cc(=O)n(C3CCCCC3)c(=O)[nH]2)CC1,-15%,35µM*,7%,-10%,16%,27%
Cc1sc2ncnc(SCC(=O)N3CCCC3)c2c1C,-6%,?,3%,-5%,0%,33%
COc1ccc(-c2cccc(NS(=O)(=O)c3cc([N+](=O)[O-])ccc3Cl)c2)nn1,-31%,?,-5%,-6%,-31%,-1%
COc1cccc(C2NC(=S)NC3=C2CCc2ccccc23)c1 (stereo unspecified),-12%,7.9µM*,-6%,-22%,?,-3%
COCCOC1CN(C2CCN(C(=O)c3cccc4[nH]ccc34)CC2)C12CCCCC2 (stereo unspecified),nt,nt,nt,nt,27%,nt
C[C@H](N)c1nnc(SCC(N)=O)o1,-19%,13µM*,56µM*,-14%,33%,-17%
Nc1c2c(nc3ccc(Br)cc13)N(c1ccccc1)CC2,10µM*,?,40µM*,-6%,?,50µM*
CC(=O)c1ccc(NC(=S)NCc2ccco2)cc1,-17%,nt,?,-5%,3%,28%
COCc1cc(C)nc(OCC(=O)N/N=C/c2ccccc2O)c1C#N,-15%,47%,79µM*,4%,3%,34%
O=C(O)Cn1cc(C(=S)N2CCCCC2)c2ccccc21,?,10µM*,6%,15µM*,40µM*,-9%
O=C1c2oc3ccccc3c(=O)c2C(c2cccc(Br)c2)N1c1ccccn1 (stereo unspecified),8%,-8%[59 µM],0%,nt,2%,14%
CC(Oc1ccccc1)C(=O)N1CCC2(CC1)NC(=O)N(c1ccccc1Cl)N2 (stereo unspecified),nt,nt,nt,nt,1.4µM*,nt
Cc1ccc(-c2nc(S(=O)(=O)c3ccccc3)c(SCC(=O)NCC3CCCO3)o2)cc1 (stereo unspecified),-13%,35µM*,-3%,-25%,?,7%
Cc1sc(-n2c(C)ccc2C)c(C#N)c1C,-36%,7.9µM*,-6%,19µM*,?,-33%
CCCCn1c(N)c(N(CCOC)C(=O)C2CCCN(C(=O)c3ccc(Cl)cc3)C2)c(=O)[nH]c1=O (stereo unspecified),-8%,28µM*,-9%,-1%,-39%,35%
CC(NC(=O)c1cccc2cccnc12)C1CC1 (stereo unspecified),nt,nt,nt,nt,-1%,nt

# Screens: PubChem, National Center for Advancing Translational Sciences (NCATS)
